Assay [1] can be described thus: ATG_M_06_XSP1: Attagene TRANS-FACTORIAL Multi-Species (XSP1) HepG2 Assay for M06 Transcription Factor (Internal Marker) (AID 2283790). The procedure, abridged:
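This background-control readout tracks M06 reporter mRNA, measured by RT-PCR and capillary electrophoresis. HepG2 cells transiently carrying the GAL4-UAS reporter panel were dosed for 24 h with 3 nM 6-alpha-fluorotestosterone added for partial AR stimulation; increases were scored relative to DMSO.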

A short description of assay [2]: ATG_M_61_XSP1: Attagene TRANS-FACTORIAL Multi-Species (XSP1) HepG2 Assay for M61 Transcription Factor (Internal Marker) (AID 2283797). The method, then: (§1) ATG_XSP1_multi-species_TRANS is a cell-based, multiplexed assay created by modifying the existing Attagene TRANS-FACTORIAL system to include a panel of nuclear receptors from some or all the following species: human (Homo sapiens), mouse (Mus musculus), frog (Xenopus laevis), zebrafish (Danio rerio), chicken (Gallus gallus), and turtle (Chrysemys picta). The ECOTOX-FACTORIAL format uses HepG2, a human liver cell line, with measurements taken at 24 hours after chemical dosing in a 24-well plate. Xsp1 included 3 nM 6-alpha-fluorotestosterone to partially stimulate the androgen receptor.ATG_M_61_XSP1 is one of 29 assay components measured or calculated from the ATG_XSP1_multi-species_TRANS assay. It is designed to make measurements of mRNA induction, a form of inducible reporter, as detected with fluorescence intensity signals by Reverse transcription polymerase chain reaction (RT-PCR) and Capillary electrophoresis technology.This assay endpoint, ATG_M_61_XSP1, was analyzed in the positive analysis fitting direction relative to DMSO as the negative control and baseline of activity. […] Furthermore, this assay endpoint can be referred to as a secondary readout, because this assay has produced multiple assay endpoints where this one serves a background control function. […]
Human liver HepG2 cells are transiently transfected with multiple reporter transcription units (MRTUs) in 6-well plates using FuGene 6 reagent (Roche; 3 ml FuGene/1 mg DNA). […] A major difference between the CIS and TRANS system is that in CIS activities of endogenous TFs are measured, whereas the TRANS assay evaluates changes in activities of exogenous, chimeric NR-Gal4 proteins. […] The fragments were purified using Qiaquick PCR columns (Qiagen), analyzed on an ABI 3130xL genetic analyzer (Applied Biosystems) with peak positions identified by using a set of X-rhodamine (ROX)-labeled MapMarker1000 molecular weight standards (BioVentures). […]

Assay [3] is described as follows: ATG_M_32_XSP1: Attagene TRANS-FACTORIAL Multi-Species (XSP1) HepG2 Assay for M32 Transcription Factor (Internal Marker) (AID 2283799). The method, then: as §1, with “receptor.ATG_M_32_XSP1” for “receptor.ATG_M_61_XSP1”, “ATG_M_32_XSP1,” for “ATG_M_61_XSP1,”
The target of assay [4] is Peroxisome proliferator-activated receptor gamma (Homo sapiens) (UniProt P37231). Put plainly: ATG_hPPARg_XSP1: Attagene TRANS-FACTORIAL Multi-Species (XSP1) HepG2 Assay for human Peroxisome Proliferator-activated Receptor gamma (PPARg) (AID 2283800). The procedure, abridged:
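Reporter mRNA induction, measured by RT-PCR with capillary electrophoresis 24 h after dosing, scored as gain over DMSO. Transfected HepG2 cells express exogenous NR-Gal4 chimeras driving GAL4-UAS reporters; medium includes 3 nM 6-alpha-fluorotestosterone.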

In assay [5] the target is mouse Peroxisome Proliferator-activated Receptor gamma (PPARg), Pparg (gene 19016) (UniProt P37238). Put plainly: ATG_mPPARg_XSP1: Attagene TRANS-FACTORIAL Multi-Species (XSP1) HepG2 Assay for mouse Peroxisome Proliferator-activated Receptor gamma (PPARg) (AID 2283802). In outline:
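Readout is reporter mRNA induction, measured by RT-PCR with 6-FAM labelling, HpaI digestion and capillary electrophoresis, 24 h post-dose relative to DMSO. Transient multi-reporter transfection of human HepG2 with mouse PPARg–GAL4 fusion; 3 nM 6-alpha-fluorotestosterone included.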

Assay [6] has as its target frog Thyroid hormone Receptor alpha (TRa), thra-a (gene 397942) (UniProt P15204). Put plainly: ATG_frTRa_XSP1: Attagene TRANS-FACTORIAL Multi-Species (XSP1) HepG2 Assay for frog Thyroid hormone Receptor alpha (TRa) (AID 2283804). In outline: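 Reporter transcript induction, measured by RT-PCR with 6-FAM labelling and capillary electrophoresis, 24 hr after dosing transiently transfected HepG2 cells expressing a frog TRa-GAL4 fusion; medium contained 3 nM 6-alpha-fluorotestosterone; increase over DMSO scored.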

The target of assay [7] is human Thyroid hormone Receptor alpha (TRa), THRA (gene 7067) (UniProt P10827). Put plainly: ATG_hTRa_XSP1: Attagene TRANS-FACTORIAL Multi-Species (XSP1) HepG2 Assay for human Thyroid hormone Receptor alpha (TRa) (AID 2283805). The procedure, abridged:
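Reporter transcripts from the human TRa-Gal4 TRANS unit quantified by RT-PCR, fluorescent labeling and capillary electrophoresis after 24 hours of chemical exposure in transfected HepG2 cells; medium contains 3 nM 6-alpha-fluorotestosterone. Positive direction fit against DMSO.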

For assay [8], the system named is turtle Thyroid Hormone Receptor, alpha (TRa), gene 101949057. Put plainly: ATG_trTRa_XSP1: Attagene TRANS-FACTORIAL Multi-Species (XSP1) HepG2 Assay for turtle Thyroid Hormone Receptor, alpha (TRa) (AID 2283806). The procedure, abridged: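 After 24 h chemical exposure, reporter transcripts were measured by RT-PCR with fluorescent primer extension, HpaI digestion and capillary electrophoresis. Cells were transiently transfected HepG2 expressing exogenous NR-Gal4 chimeras; medium contained 3 nM 6-alpha-fluorotestosterone; fitted upward relative to DMSO.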

The test system of assay [9] is zebrafish Peroxisome Proliferator-activated Receptor gamma (PPARg), gene 557037. Put plainly: ATG_zfPPARg_XSP1: Attagene TRANS-FACTORIAL Multi-Species (XSP1) HepG2 Assay for zebrafish Peroxisome Proliferator-activated Receptor gamma (PPARg) (AID 2283801). In outline: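 Trans-activation readout of chimeric zebrafish PPARg–GAL4 in transiently transfected human HepG2 cells, 24 h chemical exposure (medium includes 3 nM 6-alpha-fluorotestosterone). Reporter transcripts measured by RT-PCR and capillary electrophoresis, fitted as gain over DMSO.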

Assay [10] concerns the target Nuclear receptor subfamily 1 group I member 2 (Mus musculus) (UniProt O54915). Put plainly: ATG_mPXR_XSP1: Attagene TRANS-FACTORIAL Multi-Species (XSP1) HepG2 Assay for mouse Pregnane X Receptor (PXR) (AID 2283803). In outline: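 Transiently transfected HepG2 cells expressing a receptor-Gal4 chimera drive a GAL4-UAS reporter; 3 nM 6-alpha-fluorotestosterone included. Reporter mRNA read 24 h post-dose by RT-PCR and capillary electrophoresis; gain of signal relative to DMSO.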

SMILES strings stand for the structures. Results filed as inconclusive are left out. The source made the active and inactive calls. How the source made its calls: active means hit-call score of the fitted dose curve at least 0.9, where 1 is the maximum; inconclusive means response in the unintended direction; inactive means score below 0.9.

We go through three compounds from PubChem BioAssay (EPA / NIEHS).

Chain of mouse Peroxisome Proliferator-activated Receptor gamma (PPARg), Pparg (gene 19016) (P37238 whole entry, looked up, the tested form may be a part): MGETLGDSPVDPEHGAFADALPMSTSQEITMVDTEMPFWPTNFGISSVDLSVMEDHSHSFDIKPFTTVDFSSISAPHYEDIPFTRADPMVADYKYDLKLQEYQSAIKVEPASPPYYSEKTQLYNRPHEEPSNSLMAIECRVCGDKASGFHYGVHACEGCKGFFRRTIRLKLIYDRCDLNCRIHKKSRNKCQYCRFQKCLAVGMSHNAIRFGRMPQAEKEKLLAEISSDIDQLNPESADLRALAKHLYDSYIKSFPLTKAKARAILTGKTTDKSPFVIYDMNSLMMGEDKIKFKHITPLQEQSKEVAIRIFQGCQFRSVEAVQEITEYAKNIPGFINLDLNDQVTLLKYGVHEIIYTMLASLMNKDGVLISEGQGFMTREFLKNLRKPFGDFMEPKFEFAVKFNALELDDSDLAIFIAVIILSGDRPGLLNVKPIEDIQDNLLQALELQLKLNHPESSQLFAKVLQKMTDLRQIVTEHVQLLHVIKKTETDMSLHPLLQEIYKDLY
Chain of Peroxisome proliferator-activated receptor gamma (Homo sapiens) (P37231 whole entry, looked up, the tested form may be a part): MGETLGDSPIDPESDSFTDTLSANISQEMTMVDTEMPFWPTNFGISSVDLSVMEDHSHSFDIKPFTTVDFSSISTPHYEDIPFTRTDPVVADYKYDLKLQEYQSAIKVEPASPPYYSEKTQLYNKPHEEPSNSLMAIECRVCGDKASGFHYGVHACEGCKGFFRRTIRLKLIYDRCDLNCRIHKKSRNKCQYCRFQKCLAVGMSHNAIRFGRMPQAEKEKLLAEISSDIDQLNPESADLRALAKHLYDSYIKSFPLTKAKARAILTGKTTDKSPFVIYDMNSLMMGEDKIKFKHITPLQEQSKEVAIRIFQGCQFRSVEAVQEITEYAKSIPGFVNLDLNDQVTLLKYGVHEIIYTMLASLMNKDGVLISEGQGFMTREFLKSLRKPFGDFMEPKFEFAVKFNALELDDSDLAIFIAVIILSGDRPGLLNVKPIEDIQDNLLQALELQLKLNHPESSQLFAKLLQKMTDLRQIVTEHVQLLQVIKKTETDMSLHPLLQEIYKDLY
Chain of human Thyroid hormone Receptor alpha (TRa), THRA (gene 7067) (P10827 whole entry, looked up, the tested form may be a part): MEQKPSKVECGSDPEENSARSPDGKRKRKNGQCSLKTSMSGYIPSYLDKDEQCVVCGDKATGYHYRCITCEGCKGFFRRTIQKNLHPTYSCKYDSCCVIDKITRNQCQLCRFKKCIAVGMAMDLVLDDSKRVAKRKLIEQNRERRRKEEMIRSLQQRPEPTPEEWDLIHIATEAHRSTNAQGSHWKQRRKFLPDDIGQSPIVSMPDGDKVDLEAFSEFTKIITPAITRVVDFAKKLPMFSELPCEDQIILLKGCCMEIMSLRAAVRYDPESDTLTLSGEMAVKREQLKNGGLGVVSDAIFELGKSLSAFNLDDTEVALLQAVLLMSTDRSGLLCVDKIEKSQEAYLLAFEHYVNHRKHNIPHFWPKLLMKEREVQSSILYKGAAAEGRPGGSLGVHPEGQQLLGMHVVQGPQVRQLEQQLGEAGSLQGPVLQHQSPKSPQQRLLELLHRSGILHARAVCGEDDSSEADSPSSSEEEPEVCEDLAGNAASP
Chain of frog Thyroid hormone Receptor alpha (TRa), thra-a (gene 397942) (P15204 whole entry, looked up, the tested form may be a part): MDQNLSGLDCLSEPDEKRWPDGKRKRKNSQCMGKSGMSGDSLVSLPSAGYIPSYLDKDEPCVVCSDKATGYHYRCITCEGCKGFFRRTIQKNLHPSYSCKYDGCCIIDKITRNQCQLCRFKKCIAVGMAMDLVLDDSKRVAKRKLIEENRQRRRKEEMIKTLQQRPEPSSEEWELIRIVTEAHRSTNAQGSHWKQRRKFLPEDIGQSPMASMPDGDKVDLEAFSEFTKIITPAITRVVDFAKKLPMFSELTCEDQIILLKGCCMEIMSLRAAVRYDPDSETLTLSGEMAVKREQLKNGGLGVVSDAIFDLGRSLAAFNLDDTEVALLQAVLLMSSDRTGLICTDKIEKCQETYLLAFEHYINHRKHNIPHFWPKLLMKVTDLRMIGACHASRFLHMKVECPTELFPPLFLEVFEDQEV
Chain of Nuclear receptor subfamily 1 group I member 2 (Mus musculus) (O54915 whole entry, looked up, the tested form may be a part): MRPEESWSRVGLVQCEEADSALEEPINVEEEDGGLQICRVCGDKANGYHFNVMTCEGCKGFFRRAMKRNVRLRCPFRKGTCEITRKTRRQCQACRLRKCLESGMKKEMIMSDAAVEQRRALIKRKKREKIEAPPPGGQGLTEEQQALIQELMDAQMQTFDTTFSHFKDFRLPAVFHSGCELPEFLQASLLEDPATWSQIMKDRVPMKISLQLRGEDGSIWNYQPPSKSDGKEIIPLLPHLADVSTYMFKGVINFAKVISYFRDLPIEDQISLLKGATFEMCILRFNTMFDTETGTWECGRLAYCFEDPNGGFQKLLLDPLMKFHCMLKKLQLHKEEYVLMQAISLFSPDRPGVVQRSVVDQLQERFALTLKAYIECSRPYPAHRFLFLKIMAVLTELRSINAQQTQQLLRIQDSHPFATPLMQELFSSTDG

For `CCN(CC)C(=S)SSC(=S)N(CC)CC`, the compound was called inactive in [1], in assay [2], in assay [3], in assay [4], in assay [5] and in [6]. In addition, the result in assay [7] and in assay [8] was inactive.
For `CC(C)C(=O)Nc1ccc([N+](=O)[O-])c(C(F)(F)F)c1`, the compound was classed as inactive in assay [1], in [2] and in assay [9]. Moreover, the AC50 was 21.9 µM (active) in [4]; 27.1 µM (active) in assay [5]; 27.4 µM (active) in assay [10]; 63.9 µM (active) in assay [6]; 29 µM (active) in [7]; 22.7 µM (active) in assay [8].
With `C=CCc1cc(S(=O)(=O)c2ccc(O)c(CC=C)c2)ccc1O`, the compound was classed as inactive in assay [1], in assay [2], in assay [3], in [9], in assay [6] and in assay [7]. Also, the AC50 in [4] is 4.14 µM (active); in assay [5], 3.63 µM (active); in assay [8], 100 µM (active).

A word on the AC50: it is the concentration giving half of the maximal activity seen.
